Experimental data reported in PubChem BioAssay (NCI).
About 83,000 compounds went through this panel and 20% of them were active in at least one assay; those are over-represented in the sample as a whole.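 Method: cells in 96-well plates; compound added at one concentration; 48 h incubation; percent growth measured; values under 10 scored active.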 Unmarked numbers belong to inactive results. Calls of active or inactive are those of the source.

Experiments:
Assay in all cases: NCI-60 one-dose screen, 48 h (100 = growth as untreated, 0 = no growth, -100 = all killed)
Settings in all cases: 10 µM unless noted
SR leukemia = system: SR leukemia
RPMI-8226 leukemia = system: RPMI-8226 leukemia
OVCAR-8 ovarian = system: OVCAR-8 ovarian
OVCAR-5 ovarian = system: OVCAR-5 ovarian
OVCAR-4 ovarian = system: OVCAR-4 ovarian
SK-OV-3 ovarian = system: SK-OV-3 ovarian
IGROV1 ovarian = system: IGROV1 ovarian
OVCAR-3 ovarian = system: OVCAR-3 ovarian
HS 578T breast = system: HS 578T breast
NCI/ADR-RES ovarian = system: NCI/ADR-RES ovarian
T-47D breast = system: T-47D breast
BT-549 breast = system: BT-549 breast
MDA-MB-435 melanoma = system: MDA-MB-435 melanoma
SW-620 colon = system: SW-620 colon
MCF7 breast = system: MCF7 breast
HCT-116 colon = system: HCT-116 colon
HCC-2998 colon = system: HCC-2998 colon
KM12 colon = system: KM12 colon

Compound	growth (SR leukemia)	growth (RPMI-8226 leukemia)	growth (OVCAR-8 ovarian)	growth (OVCAR-5 ovarian)	growth (OVCAR-4 ovarian)	growth (SK-OV-3 ovarian)	growth (IGROV1 ovarian)	growth (OVCAR-3 ovarian)	growth (HS 578T breast) [%]	growth (NCI/ADR-RES ovarian)	growth (T-47D breast)	growth (BT-549 breast)	growth (MDA-MB-435 melanoma)	growth (SW-620 colon)	growth (MCF7 breast)	growth (HCT-116 colon)	growth (HCC-2998 colon)	growth (KM12 colon)
CCN(C(=O)CN1CCN(c2cc3c(cc2F)c(=O)c(C(=O)O)cn3CC)CC1)c1nc(-c2ccccc2)cs1	-11% (active)	-3.49% (active)	7.67% (active)	35.6%	3.24% (active)	-2.59% (active)	23.3%	16.8%	13.6	5.3% (active)	11.9%	3.3% (active)	-13.9% (active)	13.9%	7.6% (active)	14%	19.6%	12.7%
COc1cc(NCCCCN=C(N)NC(N)=NC(C)C)c2ncccc2c1	98.2%	17.5%	45.4%	87.2%	-9.62% (active)	100%	-31.9% (active)	-43.7% (active)	100	109%	-8.55% (active)	54.8%	110%	62.9%	-94.3% (active)	1.56% (active)	11.9%	20.1%
COc1ccc(-c2cc(-c3cccnc3)nc3sc4c(=O)n(-c5ccc(C)cc5)cnc4c23)cc1OC	96.1%	97.6%	101%	86.7%	92.3%	99.2%	106%	98.8%	87.2	103%	98.7%	100%	98.7%	96.2%	97%	99.1%	109%	101%
CCOC(=O)c1ccc2c(c1)nc(/C=C/c1ccc(Cl)cc1)n2-c1cc(C(C)(C)C)[nH]n1	52.2%	52.3%	38.5%	110%	38.3%	43.3%	15.4%	22.2%	51.3	68%	56.2%	57.4%	62.7%	64.9%	42.4%	52%	88.4%	54%
CCOC(=O)C(Cc1cc(I)c(O)c(I)c1)NC(=O)c1ccccc1 (configuration not stated)	88.9%	89.5%	97.7%	96.1%	108%	94.1%	99%	108%	87	106%	86.6%	101%	100%	94.4%	92.5%	96.2%	119%	102%
CNCCCn1c2c(c3ccc([N+](=O)[O-])cc3c1=O)C(=O)c1cc(OC)cnc1-2	2.17% (active)	-25.9% (active)	-14.9% (active)	1.76% (active)	-25.9% (active)	-15.8% (active)	0.722% (active)	-45.1% (active)	15.6	-28.8% (active)	-7.15% (active)	-25.6% (active)	-76.7% (active)	-34.1% (active)	0.912% (active)	-53.9% (active)	11.1%	-4.18% (active)
CCN(CC)CC#CCOC(=O)[C@]1(C)CCC[C@@]2(C)[C@H]1CC(C=O)=C1C=C(C(C)C)CC[C@@H]12	20.1%	27.8%	73.5%	82.7%	69.5%	73.4%	63.2%	69.1%	67.1	70.9%	41.8%	53%	76.4%	57.2%	68.1%	36.1%	94.6%	55.3%
CC/C=C\C[C@H](F)C/C=C1/C(=O)C=C[C@@H]1C/C=C\CCCC(=O)OC	-25.8% (active)	-10.4% (active)	-15.4% (active)	68.2%	24.2%	50.3%	10.6%	-13.2% (active)	45.2	14.2%	4.66% (active)	-2.64% (active)	0.0777% (active)	14.3%	11.6%	-54.6% (active)	9.38% (active)	-27.7% (active)
O=C1/C(=C/c2ccc(F)cc2)CN(C(=O)CCN2CCC(=NO)CC2)C/C1=C\c1ccc(F)cc1	4.41% (active)	-37.6% (active)	5.09% (active)	-53.9% (active)	-18.7% (active)	-0.984% (active)	-29.2% (active)	-60% (active)	11.4	12.5%	-18.9% (active)	-26.6% (active)	-49.9% (active)	-56.5% (active)	-48.6% (active)	-65.6% (active)	-83.3% (active)	-77.2% (active)
